Hit rate of the full screen: of about 340,000 compounds, about 3,300 (0.97%) were called active.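 How the source made its calls: active means maximum activity change below -70%; inconclusive means maximum activity change from -70% to -50%; inactive means maximum activity change above -50%.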 Only a selection was taken, and actives are over-represented in it overall.
On the % scale 0 is the no-effect control and ±100 the full control effect.

This assay has as its system Potassium voltage-gated channel subfamily H member 2, brain isoform KCNH2 3.1 (human). As to the kind of experiment: qHTS for Inhibitors of KCHN2 3.1: Mutant qHTS. Conditions: U2OS KCNH2 3.1, thallium flux FluxOr; active compounds read low. The text has this: Many antipsychotic drugs that inhibit the neurotransmitter dopamine also bind to hERG1 channel which might help explain their antipsychotic activity but also produces cardiac side effects. The discovery of the novel KCNH2 3.1 isoform offers a potential new target for the development of antipsychotic drugs without cardiac side effects. This proposal will use a high throughput thallium flux assay developed for KCNH2 to screen compounds that modulate the activity of KCNH2 3.1. The wild type KCNH2 channel will also be screened in parallel to help define the selective modulators of this KCNH2 3.1 potassium channel. The resulting compounds will be validated in electrophysiology experiments. The availability of animal models will allow future testing in vivo for effects on memory and other aspects of animal physiology linked with psychosis. NIH Chemical Genomics Center [NCGC] NIH Molecular Libraries Probe Centers Network [MLPCN] MLPCN Grant: MH096539 Assay Submitter (PI): James Barrow, Johns Hopkins University, Lieber Institute for Brain Development
U2OS cells were resuspended in cell media containing 10% fetal calf serum (FCS) at a concentration of 2 million cells / mL. The solution was treated with the mutant (3.1) virus at 1.77 x 10^8 / mL and allowed to incubate at room temperature in the dark. After 4 hours of incubation, DMEM + 10% fetal bovine serum (FBS) was added to the cell solution. Three microliter was then dispensed into a 1536 tissue culture treated black assay plates which were incubated overnight at 37 C. Two microliter of loading buffer (HBSS + HEPES + Red40 dye quencher + FluxOr dye) was added and the assay plates were incubated for 45 min at room temperature in the dark. […] A stimulation buffer was added to the plate and the second kinetic read (2 min) was obtained. The rate constant was calculated from the kinetic reads and normalized to the positive and negative DMSO controls.
(Quantitative high-throughput screening tests each substance at several concentrations.)
`CCOC(=O)C1(CCOc2ccccc2)CCN(Cc2cc(OC)cc(OC)c2)CC1`: the activity change is -108% (active).
For the compound `CN(C)/C=C(/C(=O)c1ccc(Cl)cc1)S(=O)(=O)c1ccccc1`, the activity change was 3.05% (inactive).
Consider `COC(=O)c1ccc(Cc2ccccc2)o1`, for which the activity change was 10.6% (inactive).
For the compound `COc1ccc([C@H]2N[C@]3(CCCN(CC4CCCCC4)C3=O)[C@H]3C(=O)N(C)C(=O)[C@@H]23)cc1`, the activity change was 4.21% (inactive).
On to `C[C@H]1CN([C@@H](C)CO)C(=O)c2cc(Br)cnc2O[C@H]1CN(C)S(=O)(=O)c1cccs1`, for which the activity change was -4.3% (inactive).
In the case of `O=C1c2ccccc2C(=O)N1CCCc1nc(-c2ccccc2)no1`, the activity change was 6.34% (inactive).
In the case of `CN1CCN(CCNC(=O)Nc2ccc([N+](=O)[O-])cc2)CC1`, the activity change is 4.38% (inactive).
For `CC1(C2CC2)NC(=O)N(CC(=O)N2CCN(c3ccccc3F)CC2)C1=O` (centres undefined), the activity change was 3.05% (inactive).
Turning to `CCOc1ccc(CN2CCN(CCCc3ccccc3)C(CCO)C2)cc1` (centres undefined), the activity change is -77.7% (active).
Take `COC(=O)c1ccccc1N=NNc1ccc([N+](=O)[O-])cc1`: the activity change is 5.4% (inactive).
As to `Cc1ccc(C(=O)N[C@H](C(=O)N2CCN(c3ncccn3)CC2)C(C)C)cc1`, the activity change was 5.87% (inactive).
In the case of `CCN(CC)C(=O)C1=C(C)N(Cc2ccc(OC)cc2)C(=O)C(CC(=O)NCCCCc2ccccc2)C1` (centres undefined) it was -3.76% (inactive); in that of `CCC(C)(C)n1nnnc1C(c1ccccc1OC)N1CCSCC1` (centres undefined), -86.1% (active); in that of `CCOC(=O)c1c(S(=O)(=O)Nc2ccc(CN3CCC(C)CC3)cc2)c(C)n(C)c1C`, -4.58% (inactive).
Consider `CC(C)c1cc(C(=O)N(C)C2CCCN(Cc3ccccc3F)C2)n(C)n1` (centres undefined), for which the activity change is -13.2% (inactive).
As to `COc1ccc(OC)c(C(=O)NC2CCCc3c2cnn3-c2cc(C)cc(C)c2)c1` (centres undefined), the activity change was -6.38% (inactive).
`O=C(Nc1cc(F)ccc1F)c1ccc2c(=O)n3c(nc2c1)CCC3`: the activity change was -2.54% (inactive).
`Cc1cccn2c(CNCC(C)Oc3cccnc3)c(C(=O)N3CCOCC3)nc12` (centres undefined): the activity change was 1.22% (inactive).
For `COc1ccc(NC(=O)C[C@H]2C(=O)N(CCc3ccccc3)C[C@@H]2C)cc1`, the activity change is 5.84% (inactive).
For `Cc1sc2nc(CC(N)=O)[nH]c(=O)c2c1-c1ccccc1`, the activity change is 4% (inactive).
Turning to `CNC(=O)/C(=C\C=C\c1ccccc1)NC(=O)c1ccc([N+](=O)[O-])cc1`, the activity change is -78.9% (active).
With `CCc1ccc(NC(=O)CN2CCC(C(=O)c3ccc(OC)cc3)CC2)cc1`, the activity change was -75.5% (active).
Regarding `Cc1cccc(N2CCC(NCc3c(C(=O)N4CCCCC4)nc4c(C)cccn34)CC2)c1`, the activity change is -70.6% (active).
`COc1ccc([C@H]2C[C@@H](n3cc(COC(=O)c4ccccc4)nn3)[C@H](O)CN2C(=O)c2cccs2)cc1`: the activity change was 5.99% (inactive).

These data come from PubChem BioAssay AID720553 (National Center for Advancing Translational Sciences (NCATS), 2013).
